“And” between values parts separate entries of the source, which are not always exact repeats. Equal values may be shown once. Results filed as inconclusive are left out. The source made the active and inactive calls. Unless noted, no stated cut-off is given here; in the data, active means inhibition above about 80%; inactive means the rest.
How the values were obtained:
[1] = target: ATP-dependent translocase ABCB1 (Homo sapiens) (UniProt P08183); test: P-glycoprotein substrate transport blockade – cell-based (AID 377; in the data active means fluorescence slope change above about 50%); details: MDR1-expressing cells, fluorescent substrate accumulation slope; stronger effect = higher value; concentration not given here
[2] = growth inhibition, single agents and combos, UWB1.289, cell-based, BGB or cisplatin combos, synergistic combos for chromothripsis tumors (AID 1671456); details: UWB1.289 ovarian carcinoma cells, stronger effect = higher value;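 further: cells exposed to compound for four days; 0% = vehicle DMSO and 100% = killing by high DMSO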
[3] = growth inhibition, single agents and combos, LFS_MB_2R, cell-based, cisplatin combos, synergistic combos for chromothripsis tumors (AID 1671457); details: LFS_MB_2R medulloblastoma cells, stronger effect = higher value;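 further: cells exposed to compound for four days before readout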
[4] = UWB1.289_BRCA1 ovarian cancer growth, cell-based, BGB or cisplatin combinations (AID 1671459); details: UWB1.289 BRCA1 ovarian carcinoma, drug combinations, stronger effect = higher value
[5] = drug combination toxicity in non-malignant astrocytes – cell-based, BGB or cisplatin IC20 combos, cytotoxicity control for chromothriptic childhood tumor combination screen (AID 1671460); details: Human astrocytes, viability inhibition, drug combinations, at 0.5 µM, stronger effect = higher value;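 further: cells exposed to compounds for 96 hours before viability readout; 0% = vehicle and 100% = killing control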
[6] = rescue of PC12 cells from polyQ htt toxicity – LDH release (AID 1610); details: PC12 mutant huntingtin toxicity, final LDH at 4 uM, stronger effect = lower value

ATP-dependent translocase ABCB1 (Homo sapiens), sequence (P08183 whole entry, looked up): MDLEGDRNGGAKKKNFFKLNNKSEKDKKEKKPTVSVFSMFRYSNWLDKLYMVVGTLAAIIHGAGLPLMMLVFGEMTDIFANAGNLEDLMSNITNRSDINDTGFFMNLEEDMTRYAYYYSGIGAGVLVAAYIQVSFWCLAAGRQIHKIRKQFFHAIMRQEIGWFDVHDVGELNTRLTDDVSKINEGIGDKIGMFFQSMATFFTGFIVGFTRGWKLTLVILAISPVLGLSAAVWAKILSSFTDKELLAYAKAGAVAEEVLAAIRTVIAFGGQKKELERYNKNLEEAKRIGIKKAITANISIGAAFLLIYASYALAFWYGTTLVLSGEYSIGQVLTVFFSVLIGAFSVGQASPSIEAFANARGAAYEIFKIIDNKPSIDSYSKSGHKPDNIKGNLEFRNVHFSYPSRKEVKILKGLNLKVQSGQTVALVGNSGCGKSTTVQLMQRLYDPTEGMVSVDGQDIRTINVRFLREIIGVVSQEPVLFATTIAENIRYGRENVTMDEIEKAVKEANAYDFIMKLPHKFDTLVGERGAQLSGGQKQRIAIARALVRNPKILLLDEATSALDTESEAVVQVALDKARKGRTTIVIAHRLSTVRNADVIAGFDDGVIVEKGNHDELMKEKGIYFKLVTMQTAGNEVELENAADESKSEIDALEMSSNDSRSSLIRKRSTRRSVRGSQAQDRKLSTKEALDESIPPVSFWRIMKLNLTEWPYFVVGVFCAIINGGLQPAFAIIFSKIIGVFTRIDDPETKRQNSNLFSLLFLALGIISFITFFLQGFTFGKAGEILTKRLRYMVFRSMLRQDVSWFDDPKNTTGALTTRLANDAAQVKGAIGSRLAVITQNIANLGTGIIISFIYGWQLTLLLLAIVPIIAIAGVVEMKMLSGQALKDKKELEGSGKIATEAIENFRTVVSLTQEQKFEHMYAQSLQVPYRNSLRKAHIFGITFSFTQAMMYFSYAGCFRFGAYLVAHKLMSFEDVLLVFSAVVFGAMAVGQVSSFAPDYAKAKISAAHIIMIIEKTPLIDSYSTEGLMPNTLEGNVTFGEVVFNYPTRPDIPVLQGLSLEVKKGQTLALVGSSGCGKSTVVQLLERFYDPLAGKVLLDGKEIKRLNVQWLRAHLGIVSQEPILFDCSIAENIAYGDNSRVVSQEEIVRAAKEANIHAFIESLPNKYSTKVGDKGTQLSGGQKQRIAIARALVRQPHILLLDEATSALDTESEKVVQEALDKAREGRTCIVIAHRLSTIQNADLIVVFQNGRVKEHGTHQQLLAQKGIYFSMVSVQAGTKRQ

With `CCN(CC)CC#CCOC(=O)C(O)(c1ccccc1)C1CCCCC1` (stereo not given) as the compound, how does the fluorescence slope change [1] read?
The fluorescence slope change was 225% (active).

Which results are given for `O=c1[nH]c(=O)n(C2CCCO2)cc1F` (stereo not given)?
inhibition ([2]; at 0.5 µM): 3.3% (inactive) and -11.4% (inactive); inhibition ([2]; measured here: inhibition with BGB combination, at 0.05 µM): 7.79% and -33%; inhibition ([2]; measured here: inhibition with cisplatin combination, at 0.05 µM): 4.79% and -22.4%; inhibition ([3]; at 0.5 µM): -0.54% (inactive) and -25.9% (inactive); inhibition ([3]; measured here: combination with cisplatin, at 0.5 µM): 8.78% and -21.2%; inhibition ([3]; measured here: combination with cisplatin, at 5 µM): 11.8% and -36.1%; inhibition ([4]; BGB combination, concentration series, at 5 µM): 6.02% and -15.3%; inhibition ([4]; at 0.5 µM): 3.23% (inactive) and -25.5% (inactive); inhibition ([4]; cisplatin combination, concentration series, at 5 µM): 12% and 0.169%; inhibition [5]: 4.65% (inactive) and -9.75% (inactive); inhibition ([5]; measured here: combo with BGB IC20): 0.017% and -11.8%; inhibition ([5]; measured here: combo with cisplatin IC20): 11% and -8.67%

With `O=C(c1ccc(OCCN2CCCCC2)cc1)c1c(-c2ccc(O)cc2)sc2cc(O)ccc12` as the compound, how does the fluorescence slope change [1] read?
Its fluorescence slope change is 82.4% (active).

For `CC[C@H]1OC(=O)[C@H](C)[C@@H](O[C@H]2C[C@@](C)(OC)[C@@H](O)[C@H](C)O2)[C@H](C)[C@@H](O[C@@H]2O[C@H](C)C[C@H](N(C)C)[C@H]2O)[C@](C)(O)C[C@@H](C)CN(C)[C@H](C)[C@@H](O)[C@]1(C)O`, which normalised LDH release [6] is on record?
Its normalised LDH release is 0.795.
